33 molecules from ChEMBL document CHEMBL3433997, “St. Jude Leishmania screening dataset” (2016) can be followed below.

Holding throughout (type): functional
Test [1] deals with Solute carrier family 2, facilitated glucose transporter member 1 (Homo sapiens) (UniProt P11166). Put plainly: ST_JUDE_LEISH: Cytotoxicity at 2uM final concentration against transgenic Leishmania Mexicana promastigotes LmGLUT1 that are glucose transport deficient and complemented with the human glucose transporter GLUT1. Activity is measured by DNA content using SYBR green in vitro.

In test [2] the target is Hexose transporter 1 (Plasmodium falciparum) (UniProt O97467). Briefly: ST_JUDE_LEISH: Cytotoxicity at 2uM final concentration against transgenic Leishmania Mexicana promastigotes LmPfHT that are glucose transport deficient and complemented with the Plasmodium falciparum hexose transporter. Activity is measured by DNA content using SYBR green in vitro.
The target of test [3] is Glucose transporter (Leishmania mexicana) (UniProt O61059). Put plainly: ST_JUDE_LEISH: Cytotoxicity at 2uM final concentration against transgenic Leishmania Mexicana promastigotes LmGT2 that are glucose transport deficient and complemented with the L. Mexicana glucose transporter 2. Activity is measured by DNA content using SYBR green in vitro.

Solute carrier family 2, facilitated glucose transporter member 1 (Homo sapiens), sequence (P11166 whole entry): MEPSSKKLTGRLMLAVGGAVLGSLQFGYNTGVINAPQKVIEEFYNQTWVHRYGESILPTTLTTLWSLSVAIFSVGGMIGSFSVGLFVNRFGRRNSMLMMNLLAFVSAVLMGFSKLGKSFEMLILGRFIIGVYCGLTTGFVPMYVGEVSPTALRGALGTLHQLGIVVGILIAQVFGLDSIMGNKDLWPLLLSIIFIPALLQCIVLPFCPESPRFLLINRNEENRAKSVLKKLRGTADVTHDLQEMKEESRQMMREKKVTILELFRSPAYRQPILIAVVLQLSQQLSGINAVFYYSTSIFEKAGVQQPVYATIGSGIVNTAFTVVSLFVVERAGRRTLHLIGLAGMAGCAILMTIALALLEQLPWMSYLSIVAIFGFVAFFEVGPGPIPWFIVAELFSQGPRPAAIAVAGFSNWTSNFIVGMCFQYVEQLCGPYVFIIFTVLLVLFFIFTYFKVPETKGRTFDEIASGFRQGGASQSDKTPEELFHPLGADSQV

With `COc1ccc(C2CC(c3cccs3)=NN2C(=O)c2ccccc2)cc1OC` (centres undefined), the inhibition in test [1] stood at 6.92%; in test [2] it was 1.98%; in test [3], 5.57%.
`O=C(Nc1cccc(CN2CCN(Cc3ccc(O)cc3)CC2)c1)c1cccc(C(F)(F)F)c1`: the inhibition in test [1] was found to be 6.03%; in test [2], 6.51%; in test [3], 4.56%.
For the molecule `Cc1cccc2nc(-c3cccc(-c4ccc(NC(=O)c5ccc(=O)[nH]n5)cc4)c3)[nH]c12`, the inhibition was determined as 3.76% in test [1], 3.2% in test [2] and 1.44% in test [3].
`CN(C)c1ccc(-c2ccc(C(=O)NC3CCN(Cc4ccc(C(C)(C)C)cc4)CC3)s2)cc1`: the inhibition in test [1] is 2.66%; in test [2], 1.51%; in test [3], -2.12%.
Take `Cc1ccc(O)c(Nc2c3c(c(C#N)c4nc5ccccc5n24)CCC3)c1`: the inhibition in test [1] was 2.48%; in test [2], 1.2%; in test [3], -0.54%.
The corresponding values for `COc1ccc(Nc2cc(C)nc(Nc3ccc(NC(C)=O)cc3)n2)cc1` are 47%, 67.4% and 32.2%.
Turning to `O=C(CNCC1CCCCC1)Nc1cc(C(F)(F)F)ccc1Cl`, the inhibition in test [1] was found to be 1.93%; in test [2], 0.51%; in test [3], 1.07%.
Consider `CCCC1N=C(N)N=C(N)N1c1ccc(Cl)cc1` (centres undefined), for which the inhibition in test [1] worked out at 2%; in test [2], 2.02%; in test [3], 2.31%.
Turning to `O=C(NC1CCCCN(Cc2ccccc2O)C1)c1ccc(Cl)c(Cl)c1` (centres undefined), the figures for the inhibition in test [1], in test [2] and in test [3] were 7.63%, 5.13% and 3.76%, respectively.
Regarding `CCOC(=O)c1cccc(NC(=O)Nc2cccc(-c3ncc(OCCCN)c4c3nc(-c3nonc3N)n4CC)c2)c1`, the inhibition came to 2.41% in test [1], 3.25% in test [2] and 3.37% in test [3].
For the molecule `O=C(NC1CCN(Cc2ccccc2O)C1)c1ccc(Cl)c(Cl)c1` (centres undefined), the inhibition in test [1] is 0.72%; in test [2], 0.7%; in test [3], -5.99%.
As for `CCCC1N=C(N)N=C(N)N1c1ccc(C)c(C)c1` (centres undefined), the results for the inhibition in test [1], in test [2] and in test [3] were -0.66%, -2.19% and -2.79%, respectively.
The corresponding values for `N=C(N)Nc1nc(CCCCCCCCc2csc(NC(=N)N)n2)cs1` are -1.03%, -0.76% and 1.03%.
Take `CSc1ccccc1NC(=S)NC1CCN(CCCCCNC(=O)/C=C/c2ccc(Cl)c(Cl)c2)CC1`: the inhibition in test [1] was 4.66%; in test [2], 4.89%; in test [3], 4%.
The like results for `Cc1nnc(NC(=O)c2cn(-c3ccccc3)nc2-c2ccccc2C)o1` were, in that order, 1.69%, 2.78% and 2%.
Turning to `COc1cccc(CCN(Cc2ccccc2-c2ccc(CNC3CC(C)(C)NC(C)(C)C3)cc2)C(=O)NC2CCCCC2)c1`, the inhibition in test [1] worked out at 0.9%; in test [2] it was 0.87%; in test [3], 2.67%.
Regarding `FC(F)(F)c1cnc(Sc2nnc(-c3ccncc3)o2)c(Cl)c1`, the inhibition in test [1] was -0.19%; in test [2], -5.1%; in test [3], 9.49%.
As to `COc1ccc(CCNC(=O)c2cc3c(=O)n4cccc(C)c4nc3n(C)c2=N)cc1`, the inhibition in test [1] is 13.4%; in test [2], 10.1%; in test [3], 15.2%.
On to `COc1ccc(CN2CCC(CNCCc3c(Cl)cccc3Cl)CC2)cc1`, for which the inhibition was determined as 7.06% in test [1], 8.38% in test [2] and 9.64% in test [3].
The corresponding values for `COc1ccc2c(=NN=Cc3ccc(F)cc3)cc(C)[nH]c2c1` are 12.2%, 11% and 11.6%.
For the molecule `COC(=O)c1cccc(CNCc2ccc(-c3ccc(-c4nc5cc(C(F)(F)F)ccc5[nH]4)s3)cc2)c1`, the results for the inhibition in test [1], in test [2] and in test [3] were 1.72%, 2.29% and 0.84%, respectively.
Turning to `Cc1cccc2nc(-c3ccc(-c4cccc(NC(=O)c5cnn6cccnc56)c4)cc3)[nH]c12`, the inhibition in test [1] worked out at 15.4%; in test [2] it was 11.7%; in test [3] it was 8.93%.
With `N#Cc1ccc(-c2ccc(C(=O)NCCCCN3CC=C(c4ccc5c(c4OCC4CC4)CCCC5)CC3)cc2)cc1`, the inhibition in test [1] is 0.36%; in test [2], 1.41%; in test [3], -0.24%.
Consider `Cc1noc(C)c1-c1ccc2c(Nc3ccccc3C(C)(C)C)c(C(=O)NCc3ccc4c(c3)OCO4)cnc2c1`, for which the inhibition in test [1] is -1.21%; in test [2] it was 2.69%; in test [3], -0.92%.
Turning to `CCOCCCNc1ncc(-c2ccsc2)c(-c2nc(C)cs2)n1`, the inhibition in test [1] amounted to 8%; in test [2], 6.73%; in test [3], 7.32%.
As to `COc1ccc(C(=O)N2CCC3(CC2)C(=O)N(CC(=O)NCC2CCCCC2)CN3c2ccccc2)c(OC)c1`, the inhibition stood at 5.13% in test [1], 7.03% in test [2] and 3.99% in test [3].
Regarding `CCCCN(CCCC)C(=O)CC(O)c1cc2c(Cl)cc(Cl)cc2c2cc(C(F)(F)F)ccc12` (centres undefined), the inhibition in test [1] was found to be 1.87%; in test [2] it was 1.18%; in test [3] it was 2.43%.
Take `CC(C)c1sc(-c2ccc(C(C)(C)C)cc2)nc1C(=O)NCCCN1CCCC1=O`: the inhibition in test [1] was 1.02%; in test [2], 1.22%; in test [3], 1.9%.
The corresponding values for `Cc1cc(-c2ccc(NC(=O)N3CCc4cc(Br)c(N5CCN(C)CC5)cc43)cc2)ccc1C#N` are 11.9%, 18.9% and 8.55%.
The corresponding values for `COc1ccc(NC(=O)/C=C/c2ccccc2Cl)cc1OCCN1CCC(c2nc3ccccc3[nH]2)CC1` are 3.22%, 1.68% and 2.78%.
Regarding `COc1ccc(-c2cnc3ccc(NCc4ccc(S(N)(=O)=O)cc4)nn23)cn1`, the inhibition came to 4.78% in test [1], 4.83% in test [2] and 5.05% in test [3].
Regarding `CN1CCN(c2ccc3[nH]c(-c4ccc(Cc5cc(Cl)ccc5OCc5ccccc5)o4)nc3c2)CC1`, the inhibition in test [1] was 1%; in test [2], 2.32%; in test [3], 2.2%.
The corresponding values for `COc1ccc(-c2ccc(NC(=O)c3cccc(C#N)c3)cc2)cc1CN1CCCC(C(N)=O)C1` (centres undefined) are 3.09%, 2.51% and 5.2%.

For orientation: inhibition means the change of the read-out against control, counted positive when it falls.
